Source: PubChem (National Center for Advancing Translational Sciences (NCATS))
Sampled rows, rich in hits. Any-hit rate of the full collection: about 7.5%.
ELG1 repair inh = ELG1-dependent DNA repair inhibition; hit rate 2.3% among 330,000; Potency, µM (top dose mostly 46.1 µM), without a hit: top-dose activity change, negative = inhibition, hits mostly inhibitors; HEK293T ELG1-luciferase reporter, luminescence, 16 h; DNA damage induced by 5-fluorouridine; further: potency means the concentration at half of the fitted maximal effect; nearly all actives have a fitted effect of over 55% in size
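Overnight (16 hr) co-exposure of 2,000 cells/well to 5-fluorouridine and compound at 37 °C preceded detection. Luciferase was quantified via ONE-Glo luminescence; loss of signal denotes inhibition.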
TSHR antagonist = antagonists of human thyroid stimulating hormone receptor; hit rate 0.2% among 330,000; P16473; TSHR-expressing cells, TSH-stimulated cAMP HTRF, 2 h; stronger effect = lower value; activity change, negative = inhibition, % at 11.5 µM;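 active means activity change below a set negative limit, meaning inhibition stronger than a set level, cut at about -70% in these data; inconclusive means activity change between two set negative limits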
Target sequence (P16473 whole entry, looked up): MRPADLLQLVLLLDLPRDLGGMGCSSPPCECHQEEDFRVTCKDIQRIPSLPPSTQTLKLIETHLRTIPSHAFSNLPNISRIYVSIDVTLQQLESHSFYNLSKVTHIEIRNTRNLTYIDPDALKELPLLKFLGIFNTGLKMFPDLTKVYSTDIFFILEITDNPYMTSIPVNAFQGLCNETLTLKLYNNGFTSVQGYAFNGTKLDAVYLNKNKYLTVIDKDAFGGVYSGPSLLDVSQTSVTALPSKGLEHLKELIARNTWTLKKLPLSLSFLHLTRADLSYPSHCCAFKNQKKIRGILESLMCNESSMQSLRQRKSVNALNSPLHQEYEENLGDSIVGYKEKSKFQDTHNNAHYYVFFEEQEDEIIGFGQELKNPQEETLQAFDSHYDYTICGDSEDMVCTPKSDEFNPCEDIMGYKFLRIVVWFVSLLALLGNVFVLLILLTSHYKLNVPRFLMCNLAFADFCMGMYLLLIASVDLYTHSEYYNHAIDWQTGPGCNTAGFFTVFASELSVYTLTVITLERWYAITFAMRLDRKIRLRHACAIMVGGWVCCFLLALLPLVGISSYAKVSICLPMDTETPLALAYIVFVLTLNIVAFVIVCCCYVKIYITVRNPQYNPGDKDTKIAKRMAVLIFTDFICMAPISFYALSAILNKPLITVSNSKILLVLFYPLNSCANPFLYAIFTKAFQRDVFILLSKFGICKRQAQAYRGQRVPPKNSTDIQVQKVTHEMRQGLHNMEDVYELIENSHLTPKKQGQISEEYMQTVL
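TSHR-expressing cells, 200/well, pre-treated with compound, then stimulated with EC80 TSH (4nM final) for 2 hours at 37 deg C. cAMP measured by competitive HTRF: anti-cAMP cryptate antibody in lysis buffer plus cAMP-d2, read after 30 minutes at room temperature.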
B2AR arrestin = beta2AR (human) beta-arrestin recruitment activity; P07550; beta-arrestin recruitment to beta2AR, cell-based reporter; Potency, µM (titrated, usually from 46.1 µM), for the others: at the highest dose activation, actives largely listed as activators; hit rate 0.02% among 330,000; AID 492947;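 further: potency means the concentration at half of the fitted maximal effect; 0% = DMSO controls and full agonism = EC100 isoproterenol or metaproterenol; nearly all actives have a fitted effect of over 65% in size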
RORg inh = ROR gamma (mouse) transcription inhibition | P51450 | Drosophila S2 Gal4-RORgamma UAS-luciferase reporter, 20 h | Potency, µM (top dose mostly 53.6 µM), inactives show top-dose activity change, negative = inhibition, actives largely listed as inhibitors | hit rate 5.4% among 310,000 | AID 2551; further: potency means the concentration at half of the fitted maximal effect; nearly all actives have a fitted effect of over 60% in size
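Stably transfected Drosophila Schneider cells are the test system, with ROR gamma fused to Gal4 and luciferase under UAS control; luminescence is read after 20 hr of 700 uM copper sulfate induction at ambient temperature.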
VP16 counter = counter-screen for ROR gamma inhibitors: Gal4-VP16 reporter | hit rate 3.5% among 310,000 | Drosophila S2 Gal4-VP16 UAS-luciferase, luminescence, 20 h | AID 2546 | Potency, µM (titrated, usually from 53.6 µM), for the others: at the highest dose activity, negative = inhibition, hits mostly inhibitors;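 further: Gal4-VP16 expression switched on by copper sulfate through the metallothionein promoter; potency means the concentration at half of the fitted maximal effect; nearly all actives have a fitted effect of over 50% in size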
Active calls of the source: *; u = inconclusive; x = no result given; [ ] = another dose, or the depositor's remark. Unless noted, the call rests on the fitted dose curve; in most records, active means well fitted curve in the direction sought with a large enough effect; inconclusive means small, poorly fitted or top-dose-only effect, or another doubt; inactive means no such curve, though single readings can be large; an effect the other way counts as inactive or inconclusive. Unless noted, on the % scale 0 is the no-effect control and ±100 the full control effect.

SMILES	ELG1 repair inh	TSHR antagonist	B2AR arrestin	RORg inh	VP16 counter
C/C(=N\NC(=O)C1CC1)c1ccc(C)c(C)c1	u	1	0%	12%	8%
COc1ccc(N2C(=S)NC(C)(C)CC2(C)c2ccc(OC(C)=O)cc2OC(C)=O)cc1 (stereo unspecified)	-9%	-6	3%	10µM*	u
Cc1ccccc1C(=O)NC(=S)NCCc1ccccc1	24%	-18	0%	7.9µM*	u
COc1ccc(CNC(=O)C2CCN(C(=O)c3csc(Nc4ccc(C)cc4)n3)CC2)cc1	u	-1	0%	41%	9%
NC(=O)C1CCN(c2nc(-c3ccc(Cl)cc3)cs2)CC1	x	-4	x	x	x
COc1ccc(Cn2c(-c3ccc(C)cc3)c[n+]3ccccc23)cc1	u	10	0%	11%	18µM*
CCCCN1CCC2C=CCC(C(=O)O)C2C1=O (stereo unspecified)	x	x	x	u	-3%
c1ccc2c(NCC3CCCO3)nc(N3CCOCC3)nc2c1 (stereo unspecified)	-16%	0	0%	3%	-3%
Cc1[nH]n(S(=O)(=O)Cc2ccccc2)c(=O)c1N=Nc1ccccc1Cl	u	-20	0%	-2%	-7%
O=C(CSc1ccc(-c2cccnc2)nn1)Nc1ccccc1	-23%	1	0%	-26%	0%
O=C(N/N=C/c1cc([N+](=O)[O-])ccc1O)c1cccc2cc[nH]c12	4.6µM*	-10	-1%	1.4µM*	3.5µM*
CCN(Cc1ccccc1)C(=O)CCCOc1ccccc1	u	-4	-1%	u	3%
COc1ccc(-c2nc3ccccc3n2Cc2ccc(C)cc2)cc1	x	x	x	13µM*	u
Cc1ccccc1OCC(=O)NCCCNC(=O)c1ccco1	13%	-1	0%	-24%	u
O=C(Nc1cccc(F)c1)C1CCCCC1	27%	57	0%	x	x
Cc1ccc2nc(NS(=O)(=O)c3cn(C)nc3C)sc2c1	u	0	0%	14µM*	11µM*
COC(=O)C1=C(C)N(C)C(=S)NC1c1ccc(OC)cc1OC (stereo unspecified)	-3%	-2	1%	16µM*	u
CCn1ccnc1CN(C)Cc1nc(-c2cccc(Cl)c2)no1	u	-12	-1%	18µM*	-9%
CCCCC/C=C\C/C=C\CCCCCCCC(=O)NCCCC(=O)O	x	x	x	-15%	-1%
C=CCC1(NCc2ccco2)CCN(CC)CC1	3%	-5	0%	-2%	-17%[10 µM]
Cc1cnc(C(=O)Nc2cccc3cccnc23)cn1	10%	-7	0%	0.079µM*	0.2µM*
COc1ccc(C(=O)Cn2c(C(=O)/C=C/c3ccccc3)nc3ccccc32)cc1	u	22	0%	4µM*	u
CC1CCN(S(=O)(=O)c2cc(C(=O)N3CCN(c4ncccn4)CC3)ccc2Br)CC1	18µM*	-9	0%	33%	7.1µM*
Oc1ccc(CNc2ccc(F)cc2)c2cccnc12	u	15	0%	11µM*	u
CCO[C@H]1O[C@@H]([C@H](COCc2ccccc2)OCc2ccccc2)[C@@H](OCc2ccccc2)[C@H]1O	x	x	x	32%[2.98 µM]	-8%[17 µM]
SMILES	ELG1 repair inh	TSHR antagonist	B2AR arrestin	RORg inh	VP16 counter
O=C(O)CCSc1nnc(-c2ccncc2)n1-c1ccccc1	2%	-3	0%	16%	0%
CC(C)(C)OC(=O)N1C2C=CC1C1=COCCN1C2=O (stereo unspecified)	x	x	x	31%	1%
O=C(NCCc1ccccc1)c1ccc2c(c1)OCO2	u	-5	0%	2.8µM*	5µM*
CN(C)CCCN(C(=O)c1ccc([N+](=O)[O-])o1)c1nc2cc3c(cc2s1)OCO3	10%	0	0%	13µM*	u
O=C(N/N=C/c1ccc(-c2ccc(Br)cc2)o1)c1ccc2c(c1)OCO2	0%	-23	-1%	3.5µM*	10µM*
COc1cccc(/C=N/NC(=O)CNC(=O)c2ccc3c(c2)OCCO3)c1O	u	0	0%	0.63µM*	4.5µM*
CCn1c(/N=C/c2ccc(OC)cc2O)nc2ccccc21	2%	-8	0%	20µM*	u
Cn1c(=O)c(C(=O)NNC(=O)c2cccc(Cl)c2)c(O)c2ccccc21	-14%	u	0%	14µM*	18µM*
COc1cccc(Cn2ncc3c4sc(B(O)O)cc4n(C)c3c2=O)c1	x	-14	0%	x	x
COc1ccc(N2CCN(C(=O)COC(=O)c3ccc(OC(F)F)cc3)CC2)cc1	-14%	-15	0%	x	x
CC(C)c1ccc(N2C(=O)CC(Sc3ncn[nH]3)C2=O)cc1 (stereo unspecified)	-6%	3	0%	u	u
CCCCCC(=O)N1CCN(S(=O)(=O)c2ccc3c(c2)OCCO3)CC1	-1%	-5	0%	x	x
CNC(=S)N/N=C/c1c(C)c(C(=O)c2ccc(F)cc2)n2ccccc12	-23%	-10	0%	5µM*	7.9µM*
CCCNC(=O)c1nnsc1S(=O)c1ccc(Cl)cc1 (stereo unspecified)	26%	-38	0%	1.1µM*	4µM*
Cc1cc(C)cc(NC(=S)/N=C(\N)Nc2nc(C)c3ccccc3n2)c1	18µM*	-17	0%	2µM*	3.2µM*
O=C(NNC(=S)Nc1ccc(Cl)cc1Cl)c1ccncc1	16%	4	0%	u	11µM*
CO[C@H]1/C=C/O[C@@]2(C)Oc3c(C)c(O)c4c(O)c(c(/C=N\N5CCN(C6CCCC6)CC5)c(O)c4c3C2=O)NC(=O)/C(C)=C\C=C\[C@H](C)[C@H](O)[C@@H](C)[C@@H](O)[C@@H](C)[C@H](OC(C)=O)[C@@H]1C	x	x	x	3%	-19%
C[C@@H](C(=O)Nc1ccc2ccccc2c1)[C@H]1C[C@]1(C)[C@H](NC(=O)Oc1ccc(F)cc1)c1ccccc1	x	x	x	25%	-7%
O=C(NNC1=Nc2ccccc2SC1)c1cccc([N+](=O)[O-])c1	16µM*	5	0%	u	-26%
CC(=O)c1ccc(NC(=O)COC(=O)c2c3c(nc4ccccc24)/C(=C\c2cccs2)CCC3)cc1	10µM*	-13	-1%	u	u
